Compound activity deposited in PubChem BioAssay by National Center for Advancing Translational Sciences (NCATS).
KDM5B inhibitor = inhibitors of human KDM5B histone demethylase. KDM5B demethylase, FDH-coupled NADH fluorescence (FDH is formaldehyde dehydrogenase). Potency, µM (doses to about 57.7 µM), hits mostly inhibitors. hit rate 2.6% among 220,000. AID 1347165; further: nearly all actives have a fitted effect of over 70% in size
Target sequence (Q9UGL1 whole entry, looked up): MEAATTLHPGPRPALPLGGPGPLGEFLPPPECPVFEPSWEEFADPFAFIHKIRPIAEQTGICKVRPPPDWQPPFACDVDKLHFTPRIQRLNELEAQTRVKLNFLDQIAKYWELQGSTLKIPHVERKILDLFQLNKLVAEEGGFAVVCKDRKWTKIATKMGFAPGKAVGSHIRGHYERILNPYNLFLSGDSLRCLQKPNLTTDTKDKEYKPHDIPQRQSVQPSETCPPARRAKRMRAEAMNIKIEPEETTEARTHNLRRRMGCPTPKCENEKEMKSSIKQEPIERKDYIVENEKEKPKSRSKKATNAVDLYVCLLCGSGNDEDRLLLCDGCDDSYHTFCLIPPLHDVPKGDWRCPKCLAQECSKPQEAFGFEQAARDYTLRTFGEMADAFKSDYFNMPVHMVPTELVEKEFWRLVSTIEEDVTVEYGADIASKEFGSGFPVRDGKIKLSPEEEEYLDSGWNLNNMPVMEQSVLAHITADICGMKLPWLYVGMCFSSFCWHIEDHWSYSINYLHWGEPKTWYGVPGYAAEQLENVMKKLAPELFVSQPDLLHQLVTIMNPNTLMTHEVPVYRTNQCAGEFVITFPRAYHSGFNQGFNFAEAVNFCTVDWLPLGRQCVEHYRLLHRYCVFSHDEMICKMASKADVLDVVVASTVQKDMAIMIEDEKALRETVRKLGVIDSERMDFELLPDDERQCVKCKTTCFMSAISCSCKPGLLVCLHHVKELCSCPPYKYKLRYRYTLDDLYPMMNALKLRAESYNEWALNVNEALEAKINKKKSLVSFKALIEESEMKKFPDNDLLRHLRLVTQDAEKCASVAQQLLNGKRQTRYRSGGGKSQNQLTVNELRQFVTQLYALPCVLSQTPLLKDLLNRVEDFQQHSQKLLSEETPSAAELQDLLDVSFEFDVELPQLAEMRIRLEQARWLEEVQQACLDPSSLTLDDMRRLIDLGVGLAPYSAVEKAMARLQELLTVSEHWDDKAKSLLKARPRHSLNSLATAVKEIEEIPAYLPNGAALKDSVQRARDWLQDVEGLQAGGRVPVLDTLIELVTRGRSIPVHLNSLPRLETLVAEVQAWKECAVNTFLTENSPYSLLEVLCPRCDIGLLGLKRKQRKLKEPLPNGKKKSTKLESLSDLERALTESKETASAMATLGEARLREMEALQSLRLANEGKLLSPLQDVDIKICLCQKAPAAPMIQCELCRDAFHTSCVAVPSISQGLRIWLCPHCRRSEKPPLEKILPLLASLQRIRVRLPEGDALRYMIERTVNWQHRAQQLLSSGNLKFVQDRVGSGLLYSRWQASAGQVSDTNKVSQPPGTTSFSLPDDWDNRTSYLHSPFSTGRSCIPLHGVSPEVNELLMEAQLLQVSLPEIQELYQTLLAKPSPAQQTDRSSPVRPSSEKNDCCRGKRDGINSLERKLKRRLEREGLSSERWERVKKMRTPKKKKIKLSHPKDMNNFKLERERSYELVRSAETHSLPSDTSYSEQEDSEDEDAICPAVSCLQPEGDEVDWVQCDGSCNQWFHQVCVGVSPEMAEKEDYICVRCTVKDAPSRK
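KDM5BΔAP (200 nM final) in 50 mM HEPES pH 7.5, 0.01% Tween-20 was preincubated 10 min at RT with compound over a concentration range. Substrate mix (H3K4me3 12.5 µM, α-KG 25 µM, Fe²⁺, ascorbate, NAD⁺, FDH) was added, and NADH fluorescence change over 30 min gave dose-response curves.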
SNCA expr inhib = SNCA gene expression inhibition; HEK-293 SNCA-luciferase knock-in, luminescence, 24 h; Potency, µM (doses to about 57.2 µM), usual class: inhibitors; hit rate 0.17% among 140,000; AID 1671194; further: nearly all actives have a fitted effect of over 45% in size
SNCA viab count = cell viability loss counter-screen. HEK-293-SNCA-luc viability, GF-AFC fluorescence, 24 h. Potency, µM (top dose mostly 57.1 µM), hits mostly cytotoxic. hit rate 0.12% among 150,000; further: nearly all actives have a fitted effect of over 30% in size
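HEK-293-SNCA-luc cells (1500/well) plated 24 h, then exposed 24 h to a dilution series; GF-AFC added 30 min at 37C, fluorescence 405/540 nm; normalised to medium-only and DMSO wells, Hill fit.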
IP6K1 inhibitor = blocks human inositol hexakisphosphate kinase 1; hit rate 0.81% among 140,000; IP6K1 kinase, ADP-Glo luminescence, 2 h; hits give low values; activity change, % (series mostly up to about 58 µM); AID 1645851; in the data active means activity change below about -25%
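ADP-Glo luminescence measures ADP made by human IP6K1 during a 2 h RT reaction with ATP/IP6 (mix at 1.3 mM/130 uM); top library doses 57.5 and 19.1 uM final.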
Each line names hits and unclear results; the compound was inactive in the other large screens. Hits are enriched below; roughly 2.8% of the tested compounds scored in any of these assays. Unless noted, the call rests on the fitted dose curve; in most records, active means well fitted curve in the direction sought with a large enough effect; inconclusive means small, poorly fitted or top-dose-only effect, or another doubt; inactive means no such curve, though single readings can be large; an effect the other way counts as inactive or inconclusive.

N#Cc1ccc(CN2C[C@@H]3C(=O)N(CCN4CCc5ccccc5C4)C(=O)[C@@H]3C2)cc1	KDM5B inhibitor 25µM
Cc1cccc(NC(=O)Cn2c(N(C)Cc3ccccc3)nc(C)cc2=O)c1	none
CCc1ccc(N2CC(c3noc(-c4ccc(N(C)C)cc4)n3)CC2=O)cc1 (stereo unspecified)	KDM5B inhibitor 32µM
CC(C)=CCS(=O)(=O)Cc1cccc2ccccc12	none (no result: SNCA expr inhib, SNCA viab count, IP6K1 inhibitor)
COc1ccc(-c2nccc3c(=O)cc(-c4cccnc4)oc23)cc1OC	none
CC(Cn1cncn1)NC(=O)c1ccc(S(=O)(=O)NCCO)cc1 (stereo unspecified)	none
COc1ccc2c(c1)OCC(C(=O)NCc1csc(N3CCCC3)n1)C2 (stereo unspecified)	KDM5B inhibitor 14µM
CCOc1ccccc1CN1CCCC(Cn2c(C)cnc2C2CCOCC2)C1 (stereo unspecified)	none (no result: KDM5B inhibitor)
O=C(NC1CC1)c1cc2cccnn2n1	KDM5B inhibitor 31.6µM
c1cc2c(cc1N1CCC(N[C@H]3C[C@@H]4OCC[C@H]34)CC1)CCC2	none
CC1CCC2(O1)C(C)(C)CC(O[C@@H]1O[C@H](CO[C@@H]3OC[C@](O)(CO)[C@H]3O)[C@@H](O)[C@H](O)[C@H]1O)CC2(C)O (stereo partly specified)	none (no result: KDM5B inhibitor, SNCA expr inhib)
Cc1nn2c(N3CCC(O)C3)cc(-c3ccccc3)nc2c1C (stereo unspecified)	KDM5B inhibitor 28µM
CC(C)CNc1ccc2c(n1)C(C)(C(=O)N1CCC1)CN(Cc1ccccc1)C2 (stereo unspecified)	KDM5B inhibitor 28µM, SNCA viab count inconclusive
Cc1ccccc1C1CC(=O)NC(SCC(=O)Nc2cccc(C(F)(F)F)c2)=C1C#N (stereo unspecified)	none (no result: SNCA expr inhib, SNCA viab count, IP6K1 inhibitor)
Cc1cc2cc(-c3c(C)noc3C)nc(-c3ccc(CO)cc3)c2o1	KDM5B inhibitor inconclusive
COCCNc1nc2cc(-c3nc(-c4cccnn4)no3)ccc2n1C	SNCA expr inhib inconclusive
O=C(Cn1nc(-c2ccccc2)ccc1=O)NCCCN1CCOCC1	none (no result: SNCA expr inhib, SNCA viab count, IP6K1 inhibitor)
COc1cc(F)ccc1-c1nc(N2CCOCC2)cc2c1CN(CC1CC1)C2=O	KDM5B inhibitor 35.5µM
CCC(=O)c1cc2c(cc1NC(=O)c1ccccc1F)OCCO2	none
NC(=O)c1ccc(NC(=O)c2cc3n(n2)CC(c2ccc(Br)cc2)OC3)cc1 (stereo unspecified)	KDM5B inhibitor 25µM
CC(C)N1C[C@H](O)C[C@H]1c1nnc2n1CCN(C(=O)c1ccsc1)C2	KDM5B inhibitor inconclusive, SNCA expr inhib 25µM
Cc1nc(NC(=O)C2c3ccccc3C(=O)N(C3CCCC3)C23CCCC3)sc1C (stereo unspecified)	KDM5B inhibitor 22.4µM
Brc1cccc(-c2noc(/C=C/c3ccccc3)n2)c1	none (no result: SNCA expr inhib, SNCA viab count, IP6K1 inhibitor)
CCOc1cc(-c2noc(-c3nnn4c3COC(c3ccc(F)cc3)C4)n2)ccc1OC (stereo unspecified)	KDM5B inhibitor 25µM
Cc1cccc(CN2CCN(c3nc4c([nH]3)c(=O)n(C)c(=O)n4C)CC2)c1	none (no result: SNCA expr inhib, SNCA viab count, IP6K1 inhibitor)
Fc1cccc(Cc2noc(-c3nc(-c4ccc5c(c4)OCO5)no3)n2)c1	KDM5B inhibitor 25µM
O=C(c1nnn2c1COC(c1ccccc1)C2)N1CCN(C(=O)c2cccc3[nH]ccc23)CC1 (stereo unspecified)	KDM5B inhibitor 28µM
COc1ccccc1-c1nc(C(=O)NCCc2ccc(Cl)cc2)n2ccccc12	KDM5B inhibitor 79µM
CCC1CCc2c(sc3ncn4nc(Cn5nc(C(F)F)cc5C)nc4c23)C1 (stereo unspecified)	none (no result: SNCA expr inhib, SNCA viab count, IP6K1 inhibitor)
COc1ccc(NC(=O)C2CN(c3ccnc4ccnn34)C2)cc1	none (no result: KDM5B inhibitor)
CCn1cc(-c2cc3c(cn2)CN(Cc2cccnc2)CCN3)cn1	KDM5B inhibitor 31.6µM
CN(C)C(=O)c1ccc(NC(=O)CCc2ccco2)cc1	none (no result: SNCA expr inhib, SNCA viab count, IP6K1 inhibitor)
Cc1ccc(-n2ncc(C(=O)NCc3cccs3)c2C2CCN(C(=O)OC(C)(C)C)CC2)cc1C	SNCA expr inhib inconclusive, SNCA viab count inconclusive
CN1CCC2(C1)CN(Cc1ccccc1)c1ccc(C(=O)NC3CCC(O)CC3)cc12 (stereo unspecified)	KDM5B inhibitor 40µM
Cc1cc2cc(-c3c(C)noc3C)nc(NC3CC3)c2o1	none
COc1ccccc1CC(=O)NC1CCN(c2cc(-c3ccccc3)[nH]n2)C1 (stereo unspecified)	KDM5B inhibitor 16µM
COc1ccc(NC(=O)c2ccc3c(c2)C2(CCN(C)C2)CN3Cc2ccccc2)cc1 (stereo unspecified)	KDM5B inhibitor inconclusive
NC(=O)Cn1ccc2cc(OCC3CCN(C(=O)COc4ccccc4)CC3)cnc21	KDM5B inhibitor 35µM
CCCn1cc(-c2ccnc(NC3CCN(Cc4cccnc4)CC3)n2)c(C)n1	KDM5B inhibitor 32µM, SNCA expr inhib inconclusive, SNCA viab count inconclusive
Cn1ncc2c(-c3ccc([S+](C)(=O)[O-])cc3)cc(C(=O)NCc3ccc(F)cc3)nc21	KDM5B inhibitor 79µM, SNCA expr inhib inconclusive
Nc1nccc(-c2cccc([N+](=O)[O-])c2)n1	none (no result: SNCA expr inhib, SNCA viab count, IP6K1 inhibitor)
CCNC(=O)[C@@H]1CCCN1[C@@H](C(=O)NC)c1ccccc1F	none
O=C1NC2(CCN(C(=O)OCc3ccccc3)C2)N=C1c1ccccn1 (stereo unspecified)	KDM5B inhibitor 25µM
CC(C)(C)c1nc(C(=O)N2CCCC2)n2ccncc12	KDM5B inhibitor 100µM
C/C=C/C=C/C(=O)Nc1c(C)cccc1C(C)C	none (no result: SNCA expr inhib, SNCA viab count, IP6K1 inhibitor)
COc1ncccc1-c1cc2c(nc1OC)nc(CCc1ccccc1)n2C	KDM5B inhibitor inconclusive
COc1cncc(-c2nc(-c3c(C)noc3C)cc3c2cc(C)n3CCN(C)C)c1	KDM5B inhibitor 40µM
COc1ccc(-c2cc3nc4c(c(=O)n3[nH]2)CN(C(=O)c2ccncc2)CC4)cc1	SNCA expr inhib inconclusive
CC(C)C(=O)Nc1ccc(C2(C(=O)NCc3cccnc3)CCCCC2)cc1	none
N#Cc1nccnc1N1CCN(C2CCC3(CCNCC3)CC2)CC1	KDM5B inhibitor 22.4µM
COCCCNC(=O)c1ccc2c(c1)n(Cc1cccc(F)c1)c(=O)c1ccnn12	KDM5B inhibitor 28µM
O=C(Nc1cccc(C(F)(F)F)c1)c1cnc2c(c1)N(Cc1ccccc1)CCC2	KDM5B inhibitor 7.1µM
Cc1ccsc1C(=O)N[C@@H]1CN(c2ncccn2)C[C@H]1CN(C)C	KDM5B inhibitor 31.6µM
C#CCNC(=O)c1nc(-c2ccccc2OC)c2cnccn12	KDM5B inhibitor 89µM
CCOCc1nc(C2CCCN(C(=O)C3CCCCC3)C2)no1 (stereo unspecified)	none
Cn1nc(C(=O)N2CCCCCCNC(=O)[C@@H]3CCCC[C@@H]32)c2ccccc21	SNCA viab count inconclusive
CCCCn1nc(C2CCOC2)nc1-c1cnc(NC)nc1 (stereo unspecified)	KDM5B inhibitor 25µM
CCC(C(=O)NCc1nnc2c(-c3nc(C)no3)cccn12)c1ccccc1 (stereo unspecified)	KDM5B inhibitor 31.6µM
CC(C)S(=O)(=O)N1CC(Oc2ccc(-c3noc(-c4cccnc4)n3)cc2)C1	KDM5B inhibitor 28µM
CN(C)CCN(Cc1ccc(-c2ccc(CNCCc3ccccc3)cc2)cc1)C(=O)CCC1CCCC1	SNCA viab count 19µM (no result: KDM5B inhibitor, SNCA expr inhib)
C#CCNC(=O)c1nc(-c2ccc(Cl)cc2)c2ccccn12	KDM5B inhibitor 32µM
